About 840 (25%) of roughly 3,400 compounds were called active. Another 11% or so got no clear call; they are omitted.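 How the source made its calls: active means fitted half-maximal concentration of signal decrease at or below twice the sample's top tested concentration; inconclusive means flat curve between -70 and -30 percent, or poor fit; inactive means flat within 30 percent, signal rise, or potency above limit.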 Not all results are given here. Potency and affinity values are given separately.
Test: inhibitors of Toxoplasma growth in IFN-γ-primed HeLa – cell-based, ME49Luc, luciferase, 72 h, dose response (AID 1259418)
Conditions: T. gondii ME49Luc in IFN-y HeLa, active compounds read low, -100% = high-dose IFN-γ control wells; at 19.5 µM unless noted
With `Cc1nc(N2CCOCC2)nc2c1CCN(C(=O)C1CC1)CC2` the max activity was 58.7% (inactive). With `Clc1ccc(-n2ncc3c(NC4CCCCCCCCCCC4)ncnc32)cc1` the max activity was -21.9% [at 10 µM] (inactive). With `COC(=O)CC(=O)Nc1ccc(-c2nc(-c3ccc(C)cc3C)co2)cc1` the max activity was 87.6% (inactive). In the case of `COc1ccccc1NC(=O)Nc1ccc(-c2nc(-c3ccc(C)cc3)co2)cc1`, the max activity is reported as -11.4% [at 0.35 µM] (inactive). In the case of `Cc1ccc(-c2coc(-c3ccc(NC(=O)c4ccccc4C)cc3)n2)cc1`, the max activity is reported as 104% (inactive). For `Cc1ccccc1C(=O)Nc1ccc(-c2nc(-c3ccccc3)co2)cc1`, the max activity was 95.8% [at 10 µM] (inactive). For `COc1cc(C(=O)Nc2ccc(-c3nc(-c4ccccc4)co3)cc2)cc(OC)c1OC`, the max activity was -19.1% [at 0.16 µM] (inactive). For `Cc1cc(C)c2c(=O)n(Cc3nc(-c4ccccc4Cl)oc3C)c(=O)n(-c3ccccc3)c2n1`, the max activity was -23.7% [at 10 µM] (inactive). In the case of `Cc1ccc(-c2coc(-c3ccc(NC(=O)Nc4cccc(F)c4)cc3)n2)cc1`, the max activity is reported as -17.7% [at 0.35 µM] (inactive). For `Cc1ccc(S(=O)(=O)Nc2ccc(-c3nc(-c4ccc(C)c(C)c4)co3)cc2)cc1`, the max activity was 33.8% [at 10 µM] (inactive). For `Cc1oc(-c2cccc(Cl)c2)nc1Cn1nnc(-c2nc(-c3cccnc3)no2)c1C`, the max activity was 8.12% [at 10 µM] (inactive). In the case of `C/C=C/c1ccc(C2[C@H]3CNC[C@@H]2N3Cc2cc(F)ccc2F)cc1` (stereo partly drawn), the max activity is reported as 24.5% [at 10 µM] (inactive). In the case of `COCCCN=C(Nc1ccc(C(=O)O)cc1)N1CCN(c2ncnc3ccccc23)CC1`, the max activity is reported as 14.9% (inactive). With `Cc1ccc(-n2ncc3c(NCCCN4CCCC4=O)ncnc32)c(C)c1` the max activity was 50% (inactive). In the case of `Clc1cccc(CNc2ncnc3c2cnn3-c2ccccc2)c1`, the max activity is reported as 95.5% [at 10 µM] (inactive). In the case of `C=CCNc1ncnc2c1cnn2-c1ccc(C)cc1C`, the max activity is reported as 27.6% [at 5 µM] (inactive). In the case of `Clc1ccc(-n2ncc3c(NCCc4ccccc4)ncnc32)cc1`, the max activity is reported as 36% (inactive). With `Cc1cccc(-n2ncc3c(NCCc4ccccc4)ncnc32)c1` the max activity was -21.4% [at 0.35 µM] (inactive). With `COc1ccc(CCNc2ncnc3c2cnn3-c2cccc(C)c2)cc1OC` the max activity was 11.8% [at 1.35 µM] (inactive). With `Cc1cccc(Nc2ncnc3c2cnn3-c2ccc(C)cc2C)c1` the max activity was -13.4% [at 10 µM] (inactive). In the case of `Cc1cccc(-n2ncc3c(NCCCn4ccnc4)ncnc32)c1`, the max activity is reported as 38.7% [at 5 µM] (inactive). With `CCc1ccccc1Nc1ncnc2c1cnn2-c1cccc(C)c1` the max activity was 24.1% [at 10 µM] (inactive). With `COC(=O)CC(=O)Nc1ccc(-c2nc(-c3ccccc3)co2)cc1` the max activity was 102% (inactive). With `COc1ccc(NC(=O)Nc2ccc(-c3nc(-c4ccccc4)co3)cc2)cc1Cl` the max activity was 10% (inactive). In the case of `NC(=O)CN1CCOCCOCCN(CC(N)=O)CCOCC1`, the max activity is reported as 36.3% [at 10 µM] (inactive). With `COc1ccc(-c2nc3c(s2)CN(C(=O)Nc2ccccc2C)CC3)cc1OC` the max activity was -11.5% [at 0.35 µM] (inactive). With `Cc1ccc(S(=O)(=O)N2[C@@H]3CNC[C@H]2C3c2ccc(/C=C/c3ccccc3)cc2)cc1` (stereo partly drawn) the max activity was 32.9% [at 10 µM] (inactive). With `C/C=C/c1ccc(C2[C@H]3CNC[C@@H]2N3Cc2ccc3c(c2)OCO3)cc1` (stereo partly drawn) the max activity was 24% (inactive). In the case of `O=C(CCC1Nc2c3ccccc3nc(=S)n2C1=O)NC1CC1` (stereo not drawn), the max activity is reported as -17.9% [at 1.35 µM] (inactive). For `COc1cccc(-c2ccc(C3[C@H]4CNC[C@@H]3N4C(=O)NC3CCCCC3)cc2)c1` (stereo partly drawn), the max activity was 32.8% [at 10 µM] (inactive). In the case of `C/C=C/c1ccc([C@H]2[C@@H](C#N)N(C(=O)NC3CCCCC3)[C@H]2CO)cc1`, the max activity is reported as -14% [at 2.35 µM] (inactive). In the case of `COc1ccc(N2CCN(c3nc(-c4ccc(Cl)cc4)nc4ccccc34)CC2)cc1`, the max activity is reported as 25.6% (inactive). With `CCOC(=O)C1CCN(C(=O)c2ccc(-c3csc(CC)n3)cc2)CC1` the max activity was 201% [at 10 µM] (inactive). For `N#Cc1ccc(-c2ccc(C3[C@@H]4CN(S(=O)(=O)c5ccc(F)cc5)C[C@H]3N4)cc2)cc1` (stereo partly drawn), the max activity was 13.9% (inactive). With `C/C=C/c1ccc(C2[C@H]3CNC[C@@H]2N3S(=O)(=O)c2ccccc2C)cc1` (stereo partly drawn) the max activity was 50.4% (inactive). With `COc1ccccc1-c1ccc(C2[C@H]3CNC[C@@H]2N3S(=O)(=O)c2ccc(F)cc2)cc1` (stereo partly drawn) the max activity was 43.5% (inactive). For `CCOc1ccc(-c2nc3c(s2)CN(S(=O)(=O)Cc2ccccc2)CC3)cc1`, the max activity was -19.9% [at 0.16 µM] (inactive). In the case of `COc1cccc(-c2ccc(C3[C@H]4CNC[C@@H]3N4CC3CCCCC3)cc2)c1` (stereo partly drawn), the max activity is reported as 25.6% [at 10 µM] (inactive). For `Cn1cnc(S(=O)(=O)N2C[C@@H]3N[C@H](C2)C3c2ccc(-c3ccccc3F)cc2)c1` (stereo partly drawn), the max activity was 25.3% [at 10 µM] (inactive). For `NC(=O)C1(N2CCCCC2)CCN(c2ncc(NC(=O)c3ccc(Cl)cc3)cc2C(=O)O)CC1`, the max activity was -11.3% [at 10 µM] (inactive). For `Cc1ccc(-c2nc(CSc3nc4c(c(=O)[nH]3)CN(C(C)C)CC4)c(C)o2)cc1`, the max activity was -15.7% (inactive). With `Cc1ccc(C)c(-c2coc(-c3ccc(NC(=O)Nc4ccc(F)cc4F)cc3)n2)c1` the max activity was -11.8% [at 2.6 µM] (inactive). In the case of `COc1ccc(CNC(=O)CC2Nc3c4ccccc4nc(=S)n3C2=O)cc1` (stereo not drawn), the max activity is reported as 22.9% [at 0.16 µM] (inactive). For `CCc1ccc(-c2noc(-c3nnn(Cc4nc(-c5ccc(OC)cc5)oc4C)c3C)n2)cc1`, the max activity was -11.2% [at 1.35 µM] (inactive). With `CCc1nc(OCC(=O)Nc2c(C)cccc2C)c2ccccc2n1` the max activity was 19.2% [at 0.35 µM] (inactive). With `Cc1ccc(C2=NC3(CCN(CC(=O)Nc4cccc(C)c4)CC3)NC2=O)cc1` the max activity was -9.18% [at 5 µM] (inactive). In the case of `CCOc1cccc(-c2noc(-c3nnn(Cc4nc(-c5ccccc5OC)oc4C)c3C)n2)c1`, the max activity is reported as 5.65% [at 0.35 µM] (inactive). With `CCOC(=O)c1nn(Cc2ccccc2)c2c1CN(C(=O)CN1CC(c3ccccc3)CC1=O)CC2` (stereo not drawn) the max activity was -5.83% [at 0.038 µM] (inactive).
